The nature of test [1]: qHTS RealTime-Glo MT Cell Viability Assay in HEK293 cells - 32 hour (AID 1224868). Note: top concentration of the series differs between compounds; nearly all actives have a fitted effect of over 50% in size. In short, it runs like this:
(§1)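 Luminescence generated by NanoLuc from substrate produced by living HEK293 cells served as the viability signal. Each value reflects the reading at its stated time point during continuous 40 h compound exposure at 37 C.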
On the technique in general: In qHTS, concentration-response curves come from the screen itself.

Test [2] in a line: A CellTox Green Cytotoxicity Assay to monitor cytotoxicity in HEK293 cells - 0 hour (AID 1224869). Note: nearly all actives have a fitted effect of over 50% in size. In outline:
(§2)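 Seeding of HEK293 cells together with cytotoxicity dye preceded a 5 h incubation at 37 C/5% CO2. Test compounds in DMSO were then added and fluorescence monitored across 40 h.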

Test [3] can be described thus: qHTS RealTime-Glo MT Cell Viability Assay in HepG2 cells - 40 hour (AID 1224870). Note: nearly all actives have a fitted effect of over 50% in size. In short, it runs like this:
(§3)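 HepG2 cells (600/well) mixed with RealTime-Glo MT reagent, settled 5 h at 37 C/5% CO2 before compound addition. Nonlytic NanoLuc luminescence from viable-cell prosubstrate reduction read repeatedly during 40 h treatment at 37 C.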

Test [4] in a line: A CellTox Green Cytotoxicity Assay to monitor cytotoxicity in HEK293 cells - 40 hour (AID 1224871). Note: nearly all actives have a fitted effect of over 45% in size. In outline:
as §2

Test [5] can be described thus: qHTS RealTime-Glo MT Cell Viability Assay in HEK293 cells - 16 hour (AID 1224872). Note: top concentration of the series differs between compounds; nearly all actives have a fitted effect of over 50% in size. In outline:
as §1

Test [6] can be described thus: qHTS RealTime-Glo MT Cell Viability Assay in HEK293 cells - 40 hour (AID 1224874). Note: nearly all actives have a fitted effect of over 50% in size. The note with it: RealTime-Glo luminescence, hits give low values. In short, it runs like this:
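Tox21 screen in HEK293 using RealTime-Glo MT chemistry, with cells and reagent co-dispensed. Luminescence proportional to viable cell number was captured at intervals during 40 h compound exposure at 37 C.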

The nature of test [7]: A CellTox Green Cytotoxicity Assay to monitor cytotoxicity in HEK293 cells - 24 hour (AID 1224875). For activity change: series mostly up to about 77 µM. Note: nearly all actives have a fitted effect of over 45% in size. Note: potency is the fitted concentration of half-maximal effect. In outline: as §2
Test [8] in a line: A CellTox Green Cytotoxicity Assay to monitor cytotoxicity in HepG2 cells - 16 hour (AID 1224876). Note: nearly all actives have a fitted effect of over 45% in size. Note: potency is the fitted concentration of half-maximal effect. In outline: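 Nonlytic assay: viable cells exclude the dye, so fluorescence scales with cell death. HepG2 at 600 cells/well, compounds added after 5 h, signal read across 40 h.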
Test [9] in a line: qHTS RealTime-Glo MT Cell Viability Assay in HepG2 cells - 32 hour (AID 1224877). Note: nearly all actives have a fitted effect of over 55% in size. In outline: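 Tox21 10K library screened in qHTS format on HepG2 cells carrying RealTime-Glo reagents. Compounds were added after a 5 h preincubation, and the luminescent signal from continuous culture was measured repeatedly during 40 h treatment.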
The nature of test [10]: qHTS RealTime-Glo MT Cell Viability Assay in HepG2 cells - 8 hour (AID 1224873). Note: nearly all actives have a fitted effect of over 55% in size. In outline:
as §3

Experimental findings from PubChem BioAssay (Tox21) are described below.

Unmarked numbers belong to inactive results. Records with an inconclusive call do not appear. Calls of active or inactive are those of the source. Calls come from the whole dose curve; as a rule, active = well fitted curve in the direction sought with a large enough effect in the repeat runs; inconclusive = weak or mixed curves; inactive = no such curve, though single readings can be large; an effect the other way counts as inactive or inconclusive.
% is set by controls: 0 for no effect and ±100 for the full control effect.

On to `CCCCCCCCCCCCCC(=O)OCC`, for which the result in test [1], in test [2], in test [3], in [5] and in test [9] was inactive. For the same molecule, the Potency result in [4], in [7] and in test [8] was “inactive” each time. The max response in test [6] was -1.33%.

In the case of `CC(C)(O)CCCC1=CCC(C=O)CC1` (configuration not stated), the outcome in [1], in [2] and in test [3] was inactive. Also, the Potency result in test [4], in [7] and in test [8] was “inactive” in each case. Besides, in test [6], the max response was -16%.

For `CC(C)c1cc(C(C)C)cc(C(C)C)c1`, the outcome in test [1], in [2], in test [3], in test [5] and in test [9] was inactive. The Potency result in test [4] and in test [8] was “inactive” each time. The max response in test [6] is 5.73%.

Regarding `C[C@@H]1CCC[C@H](C)N1CCCC(O)(c1ccccc1)c1ccccn1` (some centres not stated), the molecule was called inactive in test [1], in test [2], in test [3] and in test [10]. Besides, the Potency entry in test [4], in test [7] and in test [8] was “inactive” each time. Also, the max response in test [6] was 4.53%.

On to `NNC(=O)OCc1ccccc1`, for which the molecule was called inactive in test [1], in [2], in test [3], in [5] and in test [9]. Also, the Potency entry in test [4] and in [8] was “inactive” in each case. Further, the max response in test [6] was -4.79%.

Regarding `O=S(=O)(O)c1cc(I)c(O)c2ncccc12`, the molecule was classed as inactive in [1], in test [2], in test [3], in test [5] and in [9]. Moreover, the Potency result in [4], in [7] and in test [8] was “inactive” each time. Also, the max response in test [6] was 5.82%.

On to `CCCCCCCCCCCCCCCCN(C)C`, for which the values for the activity change, negative = cytotoxic in test [1] and in test [3] were 5.99% [at 6.97 µM] and -1.15% [at 6.97 µM], respectively. The cytotoxicity in test [2] was 1.73% [at 6.97 µM]. The activity change, negative = cytotoxicity in test [5] is 5.86% [at 6.97 µM]. Moreover, in test [10], the viability change, negative = cytotoxic was 3.36% [at 6.97 µM]. In addition, in test [6], the max response is 4.91%. Besides, the activity change in test [7] was 2.54% [at 6.97 µM, hits give high values]. Also, in test [8], the cytotoxicity increase was 1.82% [at 6.97 µM].

For the molecule `COc1ccc(Cl)cc1C`, the call in [1], in [2], in test [3], in [10] and in test [9] was inactive. Further, the Potency result in test [4], in test [7] and in [8] was “inactive” throughout.

`O=C1CC2(CCCC2)CC(=O)N1CCNCC1COc2ccccc2O1` (configuration not stated): the result in test [1], in test [2], in test [3], in test [10] and in [9] was inactive. In addition, the Potency entry in test [4], in test [7] and in test [8] was “inactive” in each case. Also, the max response in test [6] was -2.45%.

On to `Cc1nc2ccc(Cl)cc2[nH]1`, for which the molecule was classed as inactive in [1], in [2] and in [3]. In addition, the Potency entry in [4], in test [7] and in test [8] was “inactive” each time. Moreover, in [6], the max response is 7.55%.

As to `O=C(O)P(=O)(O)O`, the call in test [1], in [2], in test [3], in test [10] and in test [9] was inactive. Further, the Potency entry in test [4], in [7] and in test [8] was “inactive” in each case. Besides, the max response in test [6] is 10.7%.

As for `N[C@H]1C(O)O[C@H](CO)[C@@H](O)[C@@H]1O` (some centres not stated), the result in test [1], in [2], in [3] and in test [9] was inactive. Also, the Potency result in test [4] and in test [8] was “inactive” in each case. Moreover, the max response in test [6] was -1.72%.

As for `COc1cc2nc(N3CCN(C(=O)C4CCCO4)CC3)nc(N)c2cc1OC` (configuration not stated), the result in [1], in [2], in [3], in test [5] and in test [9] was inactive. Also, the Potency entry in test [4] and in test [8] was “inactive” in each case. Besides, in [6], the max response is -19.2%.

For the molecule `CNCCc1ccccn1`, the result in test [1], in [2], in test [3], in [5] and in [9] was inactive. Also, the Potency result in test [4], in [7] and in test [8] was “inactive” throughout. Moreover, the max response in test [6] was -0.337%.

On to `CCc1ccc(CC)cc1`, for which the molecule was called inactive in test [1], in test [2], in test [3], in test [5] and in test [9]. Besides, the Potency entry in test [4], in test [7] and in test [8] was “inactive” throughout. In addition, in [6], the max response is 4.78%.

For the molecule `CC(O)C(CO)C(C)O` (configuration not stated), the molecule was classed as inactive in [1], in test [2], in test [3], in [10] and in test [9]. Further, the Potency result in test [4] and in [8] was “inactive” throughout. For the same molecule, the max response in test [6] is -0.0675%.

On to `CCOC(=O)COc1ccc2c(C)c(CCN(CC)CC)c(=O)oc2c1Cl`, for which the call in [1], in [2], in test [3] and in test [9] was inactive. Moreover, the Potency entry in test [4] and in test [8] was “inactive” each time. In addition, the max response in test [6] was 1.31%.

In the case of `C/C=C(\C)C=O`, the outcome in test [1], in test [2], in test [3], in test [10] and in test [9] was inactive. The Potency result in test [4], in test [7] and in test [8] was “inactive” throughout. Moreover, the max response in test [6] is 8.23%.

Turning to `O=C[C@@H](O)[C@H](O)[C@H](O)CO`, the outcome in test [1], in test [2], in test [3] and in test [10] was inactive. For the same molecule, the Potency entry in test [4], in test [7] and in test [8] was “inactive” throughout. For the same molecule, the max response in test [6] is -1.95%.

With `CSC(=O)c1cccc2nnsc12`, the molecule was called inactive in test [1], in [2], in test [3], in [10] and in test [9]. The Potency result in [4], in test [7] and in test [8] was “inactive” each time. Also, the max response in test [6] was -1.81%.

As to `CCCCc1ccc(Cl)cc1`, the outcome in test [1], in test [2], in test [3], in test [5] and in test [10] was inactive. In test [6], the max response was 8.05%. Also, the Potency result in test [7] and in [8] was “inactive” in each case.

For `CC(C)=CCC/C(C)=C\C#N`, the molecule was called inactive in [1], in test [2], in test [3], in [5], in test [10] and in [9]. In addition, the max response in test [6] was 15.8%. Besides, the Potency result in [7] and in test [8] was “inactive” each time.

Take `O=C(c1ccccc1)c1cccc(O)c1`: the call in [1], in test [2], in test [3], in test [5], in [10] and in [9] was inactive. Further, the Potency result in [8] is “inactive”.

Turning to `COC(=O)c1ccccc1Cl`, the molecule was called inactive in [1], in test [2], in test [3], in [5], in [10] and in [9]. Further, the max response in test [6] was 2.48%. Moreover, the Potency entry in test [7] and in test [8] was “inactive” in each case.

`CCCCS`: the molecule was classed as inactive in test [1], in [2], in [3], in [5] and in [9]. In addition, the max response in test [6] was 0.118%. The Potency entry in [8] was “inactive”.

For `COC(=O)N/N=C/c1c[n+]([O-])c2ccccc2[n+]1[O-]`, the result in test [1], in [2], in test [3], in [5], in [10] and in test [9] was inactive. Further, the max response in test [6] was 5.36%. In addition, the Potency in [7] is 21.3 µM (active); in test [8], 23.9 µM (active).

With `C[C@@H]1CC[C@@]2(OC1)O[C@H]1C[C@H]3[C@@H]4CC[C@H]5C[C@@H](O)CC[C@]5(C)[C@H]4CC(=O)[C@]3(C)[C@H]1[C@@H]2C`, the activity change, negative = cytotoxic in test [1] is -2.31% [at 6.97 µM]; in [3] it was -0.288% [at 6.97 µM]; in test [9] it was 1.67% [at 6.97 µM]. Moreover, the cytotoxicity in test [2] was -2.97% [at 6.97 µM]. In addition, the activity change, negative = cytotoxicity in [5] was -0.344% [at 6.97 µM]. Moreover, the viability change, negative = cytotoxic in test [10] is 1.5% [at 6.97 µM]. Further, the max response in test [6] is -0.328%. Besides, the activity change in [7] is -2.49% [at 6.97 µM, hits give high values]. In addition, the cytotoxicity increase in test [8] was -10% [at 6.97 µM].
